{"source": "PubChem BioAssay (EPA / NIEHS)", "note": "Where “and” joins values, the source holds several entries; their conditions need not be identical. Equal values may be shown once. More than one record can exist for a structure, and the calls need not agree. Calls of active or inactive are those of the source. Rule for the calls: active = hit-call score of the fitted dose curve at least 0.9, where 1 is the maximum; inactive = score below 0.9.", "data": [{"read-out": "Collagen IV, COL4A1 (gene 1282)", "assay": "BSK_MyoF_CollagenIV: BioMAP Diversity Plus: MyoF Assay for Collagen IV Biomarker Activity (AID 2284247)", "conditions": "primary human lung fibroblasts", "method": "BSK_MyoF is a cell-based, multiplexed-readout assay that uses lung fibroblasts, […], with measurements taken at 24 hours after chemical dosing in a microplate: 96-well plate.BSK_MyoF_CollagenIV is an assay component measured in the BSK_MyoF assay. It measures Collagen IV antibody related to regulation of gene expression using ELISA technology.Data from the assay component BSK_MyoF_CollagenIV was analyzed at the endpoint, BSK_MyoF_CollagenIV, in the positive analysis fitting direction relative to DMSO as the negative control and baseline of activity. Using a type of binding reporter, gain or loss-of-signal activity can be used to understand protein changes. To generalize the intended target to other relatable targets, this assay endpoint is annotated to the 'cell adhesion molecules' intended target family, where the subfamily is 'collagen'.\nThe levels of cell surface (or secreted, indicated by the prefix \"s\") biomarker endpoints were measured by ELISA. Overt cytotoxicity to cells in confluent adherent cultures (all systems other than the BT system) was assessed by measuring total protein levels using sulforhodamine B (SRB) staining in parallel cultures at the time of biomarker measurements, indicated as SRB endpoints. For proliferation assays for adherent cell types, individual cell types are cultured at sub-confluence and relative cell numbers quantified by SRB staining at time points optimized for each system (48 h: 3C and CASM3C systems; 72 h: BT and HDF3CGF systems; 96 h: SAg system). SRB was performed by staining cells with 0.1% SRB after fixation with 10% TCA and reading wells at 560 nm.Viability and proliferation of PBMC (T cells) was quantified by Alamar Blue reduction for the SAg and BT systems. For PBMC viability (referred to as PBMC Cytotoxicity within the assay endpoint names), cells were plated (75,000/well in a 96-well plate) and then chemical samples added for 1 h before addition of activators, SEB and TSST-1 (20 ng/mL final concentration each). Cells were incubated for 90 h. Then, Alamar Blue (20 uL/well) (Invitrogen, Cat DAL1100) was added for 6 h, and the plates were read with a fluorescence microplate reader at 546/580 nm (excitation/emission). For PBMC proliferation, cells were plated and activated as above but incubated for only 16 h prior to addition of Alamar Blue. Plates were read after 6 h.", "values": [{"smiles": "C=CC(=O)OCC(F)(F)C(F)(F)C(F)(F)COC(=O)C=C", "outcome": "inactive"}, {"smiles": "O=C(F)C1(F)C(F)(F)C(F)(F)C(F)(F)C(F)(F)C1(F)F", "outcome": "inactive"}, {"smiles": "FC(F)(F)C(F)(F)C(F)(F)C(F)(F)C(F)(F)C(F)(F)CC[Si](Cl)(Cl)Cl", "outcome": "inactive"}, {"smiles": "O=S(=O)(OCC(F)(F)F)C(F)(F)C(F)(F)C(F)(F)C(F)(F)F", "outcome": "inactive"}, {"smiles": "FC(F)(F)C(F)(F)C(F)(F)CC1CO1", "note": "(stereo not given)", "outcome": "inactive"}, {"smiles": "C=CC(=O)OCC(F)(F)C(F)(F)C(F)(F)C(F)(F)C(F)(F)C(F)(F)C(F)(F)C(F)F", "outcome": "inactive"}, {"smiles": "NS(=O)(=O)C(F)(F)C(F)(F)C(F)(F)C(F)(F)C(F)(F)C(F)(F)F", "AC50": "25.5 µM (active) and 20.4 µM (active)"}, {"smiles": "CC1=CC2C3C=CC(C3)C2C1C", "note": "(stereo not given)", "outcome": "inactive"}, {"smiles": "Cc1cc(O)c(C(C)(C)C)cc1C(C)(C)C", "AC50": "4.74 µM (active)"}, {"smiles": "C[Si](Cl)(Cl)CCC(F)(F)C(F)(F)C(F)(F)C(F)(F)C(F)(F)C(F)(F)F", "outcome": "inactive"}, {"smiles": "Cc1ccc(S(=O)(=O)C(I)I)cc1", "AC50": "7.25 µM (active)"}, {"smiles": "OCC(F)(F)C(F)(F)C(F)(F)CO", "outcome": "inactive"}, {"smiles": "O=C=NCc1cccc(CN=C=O)c1", "outcome": "inactive"}, {"smiles": "CO[Si](C)(CCC(F)(F)C(F)(F)C(F)(F)C(F)(F)C(F)(F)C(F)(F)F)OC", "outcome": "inactive"}, {"smiles": "O=C=Nc1cccc2c(N=C=O)cccc12", "outcome": "inactive"}, {"smiles": "O=S(=O)(O)CCC(F)(F)C(F)(F)C(F)(F)C(F)(F)C(F)(F)C(F)(F)C(F)(F)C(F)(F)F", "outcome": "inactive"}, {"smiles": "Cc1cnccn1", "outcome": "inactive"}, {"smiles": "O=C(O)C(F)(F)C(F)(F)C(F)(F)C(=O)O", "outcome": "inactive"}, {"smiles": "OCCCC(F)(F)C(F)(F)C(F)(F)C(F)(F)C(F)(F)C(F)(F)C(F)(F)C(F)(F)F", "AC50": "7.39 µM (active)", "outcome": "inactive"}, {"smiles": "O=C(O)CCC(F)(F)C(F)(F)C(F)(F)C(F)(F)C(F)(F)C(F)(F)C(F)(F)F", "outcome": "inactive"}, {"smiles": "NC(=O)C(F)(F)C(F)(F)C(F)(F)C(F)(F)C(N)=O", "outcome": "inactive"}, {"smiles": "CCN(CC)c1ccc(C=O)c(O)c1", "outcome": "inactive"}, {"smiles": "OCC(O)CC(F)(F)C(F)(F)C(F)(F)C(F)(F)F", "note": "(stereo not given)", "outcome": "inactive"}, {"smiles": "CCOC(=O)CC(=O)C(F)(F)C(F)(F)F", "outcome": "inactive"}, {"smiles": "OCC(F)(F)C(F)(F)C(F)(F)C(F)(F)C(F)(F)C(F)(F)C(F)(F)C(F)(F)CO", "outcome": "inactive", "AC50": "49.1 µM (active)"}, {"smiles": "NC(=O)C(F)(F)C(F)(F)C(F)(F)F", "outcome": "inactive"}, {"smiles": "CNS(=O)(=O)C(F)(F)C(F)(F)C(F)(F)C(F)(F)C(F)(F)C(F)(F)C(F)(F)C(F)(F)F", "AC50": "2.71 µM (active) and 3.58 µM (active)"}, {"smiles": "FC(F)(F)C(F)(F)C(F)(F)C(F)(F)C(F)(F)C(F)(F)C(F)(F)CCI", "outcome": "inactive"}, {"smiles": "NCC(F)(F)C(F)(F)C(F)(F)C(F)(F)C(F)(F)C(F)(F)F", "outcome": "inactive"}, {"smiles": "Cc1ccc(O)c(-n2nc3ccccc3n2)c1", "outcome": "inactive"}, {"smiles": "C=C(C)C(=O)OCC(F)(F)C(F)(F)C(F)(F)C(F)F", "outcome": "inactive"}, {"smiles": "O=C(Cl)C(F)(F)C(F)(F)C(F)(F)C(F)(F)C(F)(F)C(F)(F)F", "outcome": "inactive"}, {"smiles": "O=S(=O)(O)CCC(F)(F)C(F)(F)C(F)(F)C(F)(F)F", "outcome": "inactive"}, {"smiles": "C=CC(=O)OCCC(F)(F)C(F)(F)C(F)(F)C(F)(F)F", "outcome": "inactive"}, {"smiles": "CCN(CC)c1ccc2c(c1)Oc1cc(N(CC)CC)ccc1C21OC(=O)c2ccccc21", "outcome": "inactive"}, {"smiles": "O=C(Cl)C(F)(F)C(F)(F)C(F)(F)C(F)(F)C(F)(F)C(F)(F)C(F)(F)F", "outcome": "inactive"}, {"smiles": "NC(O)(C(F)(F)F)C(F)(F)F", "outcome": "inactive"}, {"smiles": "CN(C(=O)C(F)(F)C(F)(F)C(F)(F)F)[Si](C)(C)C", "outcome": "inactive"}]}]}
